These results are taken from PubChem BioAssay (NCI).

Among the test systems are NCI-H23 lung; NCI-H226 lung; HOP-62 NSCLC; NCI-H460 lung; HOP-92 NSCLC; NCI-H522 lung; A549/ATCC NSCLC; 786-0 renal; COLO 205 colon; DU-145 prostate; MALME-3M melanoma; MDA-MB-231 breast; RXF 393 renal; SF-268 CNS; SF-295 CNS; SF-539 CNS; UACC-257 melanoma; M14 melanoma; K-562 leukemia.
Common to all, as to experiment: NCI-60 one-dose screen, 48 h (100 = growth as untreated, 0 = no growth, -100 = all killed)
Conditions in all cases: 10 µM unless noted

Compounds without any hit were thinned out: in the full panel of roughly 83,000, 20% have a hit.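 Compound tested at a single concentration for 48 hours in 96-well plates; a percent growth value below 10 was scored as active.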 A number with no mark means an inactive call. Activity calls are given as the source filed them.

Take `CC(=O)[C@@H]1CC[C@]2(CO)CC[C@]3(C)[C@H](CC[C@@H]4[C@@]5(C)CCCNC(C)(C)[C@@H]5CC[C@]43C)[C@@H]12`: the growth is 94.6% in the assay with NCI-H23 lung; 107% with NCI-H226 lung; 111% with HOP-62 NSCLC; 100% with NCI-H460 lung; 88.7% in the assay with HOP-92 NSCLC; 91.6% in the assay with NCI-H522 lung. The growth with A549/ATCC NSCLC was 112%; in the assay with 786-0 renal, 93.6%; with COLO 205 colon, 106%; in the assay on DU-145 prostate, 101%; in the assay with MALME-3M melanoma, 92.9%; in the assay on MDA-MB-231 breast it was 107%. Besides, the growth is 104% in the assay with RXF 393 renal; 91.2% in the assay with SF-268 CNS; 105% in the assay with SF-295 CNS; 105% in the assay with SF-539 CNS; 123% with UACC-257 melanoma; 93.6% with M14 melanoma.

For the compound `O=C(Nc1ncc(Cc2cc(Cl)ccc2Cl)s1)c1cccs1`, the growth was 71.6% in the assay on NCI-H23 lung; 81% in the assay with NCI-H226 lung; 55.1% in the assay with HOP-62 NSCLC; 33.8% in the assay with NCI-H460 lung; 48.4% in the assay on HOP-92 NSCLC; 43.9% with NCI-H522 lung. Moreover, the growth in the assay on A549/ATCC NSCLC is 38.3%; in the assay with 786-0 renal it was 78.3%; in the assay with COLO 205 colon, 67.5%; with DU-145 prostate it was 81.1%; in the assay on MALME-3M melanoma, 50%; in the assay with MDA-MB-231 breast it was 79.8%. For the same compound, the growth in the assay on RXF 393 renal is 56%; in the assay with SF-268 CNS it was 74.9%; with SF-295 CNS, 50.4%; with SF-539 CNS, 73.9%; with UACC-257 melanoma, 78.6%; in the assay with M14 melanoma it was 42.9%.

Turning to `c1ccc(-c2c(-c3ccccc3)[n+](Cc3ccc4ccccc4c3)c(-c3cccc4ccccc34)n2Cc2ccc3ccccc3c2)cc1`, the growth in the assay on NCI-H23 lung is -38.4% (active); in the assay with NCI-H226 lung, -42.3% (active); in the assay on HOP-62 NSCLC it was -84.7% (active); in the assay on NCI-H460 lung, -80% (active); in the assay on HOP-92 NSCLC, -53.9% (active); in the assay on NCI-H522 lung, -39.5% (active). Further, the growth with A549/ATCC NSCLC was -45.1% (active); in the assay on 786-0 renal, -68.3% (active); with COLO 205 colon it was -65% (active); in the assay with DU-145 prostate, -51.3% (active); in the assay on K-562 leukemia, -3.62% (active); with MALME-3M melanoma, -87.9% (active). Besides, the growth in the assay with MDA-MB-231 breast was -70.5% (active); in the assay on RXF 393 renal, -94.3% (active); in the assay on SF-268 CNS, -38.9% (active); in the assay with SF-295 CNS it was -86% (active); in the assay on SF-539 CNS, -83.5% (active); in the assay with UACC-257 melanoma it was -42.5% (active). For the same compound, in the assay with M14 melanoma, the growth is -63.5% (active).

Take `COc1ccc(OC)c(-c2cc(-c3ccc(Cl)cc3)c3c(N)c(C(=O)c4ccc(Cl)cc4)sc3n2)c1`: the growth in the assay with NCI-H23 lung was 91.4%; in the assay on NCI-H226 lung, 96.1%; in the assay on HOP-62 NSCLC, 81.3%; in the assay on NCI-H460 lung, 105%; in the assay on HOP-92 NSCLC it was 90.9%; in the assay with NCI-H522 lung, 86.1%. Moreover, the growth in the assay on A549/ATCC NSCLC is 97.3%; in the assay on 786-0 renal, 97.3%; in the assay on COLO 205 colon, 110%; with DU-145 prostate it was 107%; with K-562 leukemia, 118%; in the assay with MALME-3M melanoma it was 89.7%. Besides, the growth is 90.4% with MDA-MB-231 breast; 115% in the assay with RXF 393 renal; 100% with SF-268 CNS; 99.2% with SF-295 CNS; 101% with SF-539 CNS; 98.2% in the assay with UACC-257 melanoma. Also, the growth in the assay with M14 melanoma is 102%.

As for `COc1ccc(C(=O)C2C(C#N)C(C#N)C3C=Cc4ccccc4N32)cc1` (stereo unspecified), the growth is 37.9% with NCI-H23 lung; 77.6% in the assay on NCI-H226 lung; 30.1% in the assay with HOP-62 NSCLC; 19.1% in the assay on NCI-H460 lung; 84.1% in the assay on HOP-92 NSCLC; 0.174% (active) with NCI-H522 lung. The growth with A549/ATCC NSCLC was 29.9%; in the assay on COLO 205 colon, -5.52% (active); in the assay on DU-145 prostate, 24.2%; with K-562 leukemia it was 11.5%; in the assay with MALME-3M melanoma, 38.6%; in the assay with MDA-MB-231 breast it was 29%. The growth was -21.8% (active) in the assay on RXF 393 renal; 55.7% in the assay on SF-268 CNS; 22.5% in the assay with SF-295 CNS; -20.9% (active) with SF-539 CNS; 82.9% in the assay with UACC-257 melanoma; -6.64% (active) in the assay with M14 melanoma.

On to `O=C(C1CCC1)N1N=C(c2ccc(-n3ccc(C(F)(F)F)n3)cc2)CC1c1ccc[nH]1` (stereo unspecified), for which the growth with NCI-H23 lung was 101%; in the assay with NCI-H226 lung, 107%; in the assay on HOP-62 NSCLC, 108%; in the assay on NCI-H460 lung it was 101%; in the assay with HOP-92 NSCLC it was 130%; in the assay on NCI-H522 lung it was 84.7%. The growth was 89.3% in the assay with A549/ATCC NSCLC; 95.8% with 786-0 renal; 113% with COLO 205 colon; 103% in the assay on DU-145 prostate; 77.4% with K-562 leukemia; 98.6% with MALME-3M melanoma. Besides, the growth is 83.1% in the assay with MDA-MB-231 breast; 115% in the assay on RXF 393 renal; 102% in the assay on SF-268 CNS; 95% with SF-295 CNS; 98% in the assay on SF-539 CNS; 92.2% in the assay with UACC-257 melanoma. Further, the growth in the assay with M14 melanoma was 93.2%.
